Compounds with a hit are over-represented: about 5.7% of the library has one in this group of screens.
RORg inh: blocks mouse ROR gamma transcriptional activity; P51450; Drosophila S2 Gal4-RORgamma UAS-luciferase reporter, 20 h; Potency, µM (series often up to 53.6 µM), most hits filed as inhibitors; 310,000 compounds, 5.4% hits; further: nearly all actives have a fitted effect of over 60% in size
Target sequence (P51450 whole entry, looked up, the tested form may be a part): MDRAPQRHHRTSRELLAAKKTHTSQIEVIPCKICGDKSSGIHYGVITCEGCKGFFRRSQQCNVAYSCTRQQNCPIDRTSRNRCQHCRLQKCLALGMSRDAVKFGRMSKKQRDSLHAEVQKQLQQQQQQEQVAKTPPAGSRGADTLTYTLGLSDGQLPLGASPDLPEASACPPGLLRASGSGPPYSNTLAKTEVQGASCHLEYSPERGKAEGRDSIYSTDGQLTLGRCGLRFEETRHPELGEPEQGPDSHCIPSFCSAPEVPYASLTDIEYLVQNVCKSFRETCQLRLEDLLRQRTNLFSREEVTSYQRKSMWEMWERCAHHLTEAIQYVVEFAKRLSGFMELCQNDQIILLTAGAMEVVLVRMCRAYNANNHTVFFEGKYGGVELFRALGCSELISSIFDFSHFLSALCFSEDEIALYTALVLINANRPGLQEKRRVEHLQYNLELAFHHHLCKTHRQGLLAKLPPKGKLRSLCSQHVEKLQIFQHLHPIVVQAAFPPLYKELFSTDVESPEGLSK
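Drosophila Schneider cells stably carrying a metallothionein-driven Gal4 DBD–ROR gamma fusion and a UAS-Photinus luciferase reporter were exposed to compound for 1 hr, then induced with copper sulfate (700 uM final) for 20 hr at ambient temperature before luminescence reading.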
Gal4-VP16 FLuc: inhibits Gal4-VP16 luciferase reporter, ROR gamma counter-screen. Drosophila S2 Gal4-VP16 UAS-luciferase, luminescence, 20 h. Potency, µM (series often up to 53.6 µM), usual class: inhibitors. 310,000 compounds, 3.5% hits. AID 2546;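 further: Gal4-VP16 expression switched on by copper sulfate through the metallothionein promoter; nearly all actives have a fitted effect of over 50% in size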
B2AR arrestin: recruits beta-arrestin to the human beta2-adrenergic receptor. P07550. beta-arrestin recruitment to beta2AR, cell-based reporter. Potency, µM (series often up to 46.1 µM), actives largely listed as activators. 330,000 compounds, 0.02% hits. AID 492947; further: nearly all actives have a fitted effect of over 65% in size
NPSR antag: antagonists of human neuropeptide S receptor cAMP signaling. 220,000 compounds, 1% hits. Q6W5P4. Potency, µM (series often up to 38.3 µM), actives largely listed as inhibitors. CHO-NPSR cells, cAMP TR-FRET, antagonist mode; further: nearly all actives have a fitted effect of over 50% in size
Large screens that a line does not name were inactive. The call rests on the fitted dose curve; in most records, active means well fitted curve in the direction sought with a large enough effect; inconclusive means small, poorly fitted or top-dose-only effect, or another doubt; inactive means no such curve, though single readings can be large; an effect the other way counts as inactive or inconclusive.

CCC(C(=O)C(C)C(O)C(C)CCc1ccc(C)c(O)c1C(=O)O)C1OC(CC)(C2CC[C@@](O)(CC)C(C)O2)CC1C (stereo partly drawn)	RORg inh inconclusive, Gal4-VP16 FLuc 10µM (no result: B2AR arrestin, NPSR antag)
Cc1ccc2nc(-c3cc(N)cc(N)c3)oc2c1	RORg inh 2.82µM, Gal4-VP16 FLuc inconclusive
O=C(N/N=C/c1ccc(Cl)c([N+](=O)[O-])c1)C1CC1	Gal4-VP16 FLuc inconclusive
CCc1ccc(/C=N/NC(=S)NCCc2ccccc2)cc1	RORg inh 14µM, Gal4-VP16 FLuc inconclusive
Cc1cccc(C)c1NC(=S)N1CCCN(Cc2ccc(F)cc2)C1	RORg inh 14.1µM
C=C1C(=O)O[C@@H]2[C@H]1[C@@H](OC(=O)/C(C)=C/C)C/C(C)=C\C(=O)/C=C(\C)[C@@H]2O	RORg inh inconclusive, Gal4-VP16 FLuc 11µM, B2AR arrestin inconclusive
Cc1nn(C)c(Cl)c1NC(=O)OCc1ccc(F)cc1	RORg inh inconclusive, Gal4-VP16 FLuc 1.8µM
CCOC(=O)C1CCN(c2ncnc3c2cnn3-c2ccc(Cl)cc2)CC1	RORg inh 1.41µM, Gal4-VP16 FLuc inconclusive
CC/C=C(\NC(C)=O)c1ccccc1	none (no result: RORg inh, Gal4-VP16 FLuc, NPSR antag)
O=C(Nc1cc(C(F)(F)F)ccc1-n1cncn1)c1ccc([N+](=O)[O-])o1	none (no result: RORg inh, Gal4-VP16 FLuc, NPSR antag)
S=C(NCCc1ccccc1)Nc1cccc2cnccc12	RORg inh 5.01µM, Gal4-VP16 FLuc 4.47µM
Cc1ccccc1NC(=S)NC1CCN(Cc2ccccc2)CC1	RORg inh 18µM, Gal4-VP16 FLuc inconclusive
COc1ccc([C@@H]2CNC(=O)C2)cc1OC1CCCC1	none (no result: B2AR arrestin, NPSR antag)
O=[N+]([O-])c1ccc(-c2ccc(/C=N/Nc3nc(NCc4ccccc4)nc(N4CCOCC4)n3)o2)cc1	RORg inh 13µM, Gal4-VP16 FLuc inconclusive
Cc1cc(O)c(C)c2c1CC[C@H]1[C@H](C)C(=O)O[C@H]21	none (no result: B2AR arrestin, NPSR antag)
CC(=O)N/N=C(\C)c1ccc2c(c1)OCCO2	none
CN(CC(=O)Nc1ccccc1C(=O)Nc1ccccc1)C1CCCCC1	none (no result: RORg inh, Gal4-VP16 FLuc, NPSR antag)
CC(C)C[C@H](NC(=O)c1nc[nH]c1C(=O)NC(c1ccccc1)c1ccccc1)C(=O)OC(C)(C)C	RORg inh 0.71µM, Gal4-VP16 FLuc 3.5µM, NPSR antag inconclusive
Cc1ccc(Cl)cc1NC(=S)N/N=C/c1cccc2ccccc12	RORg inh 0.79µM, Gal4-VP16 FLuc 2.5µM
CNC(=S)N1N=C(c2ccc(C)cc2)CC1c1ccc(Cl)cc1 (stereo not drawn)	RORg inh 13µM, NPSR antag inconclusive
O=C(CCNC(=O)C1CCN(S(=O)(=O)c2ccc(F)cc2)CC1)Nc1ccccc1	none (no result: NPSR antag)
Cc1ccc(NC(=O)c2ccccc2)cc1	Gal4-VP16 FLuc inconclusive
COc1ccc(N=C2SC(C(=O)Nc3ccc(OC)cc3)CC(=O)N2CCN2CCOCC2)cc1 (stereo not drawn)	none
COc1ccccc1/C=N/NC(=O)COCC(=O)N/N=C/c1ccccc1OC	none
CC(C)CO/N=C1/[C@H]2O[C@@H]2[C@@H](O)[C@H]2[C@H]1CCn1c(=O)n(C)c(=O)n12	none (no result: B2AR arrestin, NPSR antag)
COc1ccc(O[C@H]2C=C[C@@H](c3ccccc3)O[C@H]2COC(=O)CC/C(C)=N\O[C@@H](C)c2cn([C@H](CO)Cc3ccccc3)nn2)cc1	none (no result: B2AR arrestin, NPSR antag)
O=C(O)[C@H](Cc1ccccc1)NC(=O)N1CCCCCC1	none (no result: NPSR antag)
Cc1cc(C(=O)CCl)c(C)n1CCc1ccc(F)cc1	RORg inh inconclusive
COc1ccccc1NC(=O)c1c(C)nc2ccccc2c1C(=O)O	none
Cc1ccc(NC(=O)c2ccc3c(c2)C(=O)N(CC2CCCO2)C3=O)cc1C (stereo not drawn)	B2AR arrestin 7.1µM
Cc1cccc(C(=O)NNC(=O)/C=C/C(=O)O)c1	RORg inh 14µM
CCN(CC)C(=S)NC(=O)c1cccnc1	RORg inh 2.5µM, Gal4-VP16 FLuc 5.6µM
CCN(CC(=O)Nc1ccccc1Br)C1CCCCC1	NPSR antag inconclusive
O=C(Nc1nnc(CSCc2ccccc2F)s1)c1cccc([N+](=O)[O-])c1	RORg inh 4.47µM, Gal4-VP16 FLuc 5.01µM
Cc1cccc(C)c1NC(=O)CNC(=O)c1cncc(Br)c1	none (no result: NPSR antag)
CC(C)(C)c1ccc(C(=O)Nc2ccc(C(=O)NCc3cccnc3)cc2)cc1	RORg inh inconclusive, Gal4-VP16 FLuc 28.2µM (no result: NPSR antag)
Cc1cc(C)c(NC(=S)N(C)C)cc1C	RORg inh 7.9µM
CC(C)(C)c1nc(Sc2ccc([N+](=O)[O-])cn2)n[nH]1	none
C/C(=N\NS(=O)(=O)c1ccccc1)c1ccc2c(c1)OCCO2	none
CCCN(CCC)CCCNC(=O)Cn1cnc2sc(C)c(S(=O)(=O)N3CCOCC3)c2c1=O	none (no result: NPSR antag)
C=CCc1cccc(/C=N/NC(=O)CCC(=O)Nc2ccc(F)cc2)c1O	RORg inh 1µM, Gal4-VP16 FLuc 1µM
COc1ccc(NC(=S)NCCc2c(C)[nH]c3ccc(OC)cc23)cc1	RORg inh 5.6µM, Gal4-VP16 FLuc inconclusive
COC(=O)NC(c1ccccc1)C(C(=O)OC)C(=O)OC (stereo not drawn)	none (no result: B2AR arrestin, NPSR antag)

High-throughput results deposited in PubChem by National Center for Advancing Translational Sciences (NCATS).
